Measurements published in PubChem BioAssay AID687 (PCMD, 2007).
Among all 33,000 compounds or so, about 95 (0.3%) were called active.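 Rule for the calls: active = inhibition above 40% in the primary screen; inactive = the rest.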 This excerpt belongs to a sample that is enriched for actives.

Target: Coagulation factor XI (Homo sapiens) (UniProt P03951)
Assay: human FXIa protease inhibitors, primary screen, biochemical, single compound per well (AID 687);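 note: 0% = enzyme without compound and 100% = blank wells lacking enzyme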
Conditions: purified human FXIa, fluorogenic AMC substrate cleavage; at 10 µM; stronger effect = higher value

Sequence of Coagulation factor XI (Homo sapiens) (P03951 19-387 limits assumed): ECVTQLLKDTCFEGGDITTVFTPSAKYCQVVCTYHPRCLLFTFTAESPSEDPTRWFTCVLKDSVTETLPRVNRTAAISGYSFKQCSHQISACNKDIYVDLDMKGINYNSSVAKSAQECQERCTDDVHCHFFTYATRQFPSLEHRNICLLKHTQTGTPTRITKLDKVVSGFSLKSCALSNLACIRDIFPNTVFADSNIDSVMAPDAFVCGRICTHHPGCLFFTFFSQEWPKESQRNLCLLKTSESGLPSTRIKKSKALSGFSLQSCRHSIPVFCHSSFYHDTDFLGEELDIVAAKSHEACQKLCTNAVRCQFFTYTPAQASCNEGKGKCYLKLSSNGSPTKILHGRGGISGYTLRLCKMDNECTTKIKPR
Sequence of Coagulation factor XI (Homo sapiens) (P03951 388-625 limits assumed): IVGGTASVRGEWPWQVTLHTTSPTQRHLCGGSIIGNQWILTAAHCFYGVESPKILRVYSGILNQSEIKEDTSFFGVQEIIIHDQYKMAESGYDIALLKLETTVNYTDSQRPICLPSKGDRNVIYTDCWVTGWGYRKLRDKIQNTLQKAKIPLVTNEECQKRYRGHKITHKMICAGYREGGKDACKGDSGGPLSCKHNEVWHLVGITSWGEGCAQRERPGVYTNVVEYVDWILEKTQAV

| Compound | inhibition |
| --- | --- |
| CCOC(=O)C1=C(CSc2nccn2C)NC(=O)NC1c1ccc(OC)cc1 (stereo not drawn) | -6.24% (inactive) |
| O=C(NC1CCCCC1)c1ccc(CNc2c(N3CCOCC3)c(=O)c2=O)cc1 | -0.69% (inactive) |
| C=CCn1c(N)cc(=O)nc1SCC(=O)Nc1cccc2ccccc12 | 9.45% (inactive) |
| CCOc1ccccc1NC(=O)Nc1cc(OC)ccc1OC | -0.13% (inactive) |
| CN(C)CCNC(=O)C(C(=O)c1ccccc1)n1ccccc1=O (stereo not drawn) | -0.81% (inactive) |
| Cc1ccc(S(=O)(=O)c2c(COC(=O)c3cccc(Cl)c3)c(-c3ccccc3)nn2C)cc1 | 6.1% (inactive) |
| CCOc1ccc(-c2nc(C)sc2CC(=O)O)cc1 | -1.47% (inactive) |
| CC(C)(C)NC(=O)CN(Cc1cccs1)C(=O)CNS(=O)(=O)c1ccccc1 | -7.23% (inactive) |
| CCOC(=O)c1ccc(COC(=O)CCc2nc(-c3ccccc3)c(-c3ccccc3)o2)cc1 | -0.92% (inactive) |
| COC(=O)C1C(=O)NCC1c1ccc(C)cc1 (stereo not drawn) | 8.67% (inactive) |
| Cc1ccc(C2(C(F)(F)F)N=C3Sc4cc(C)cc(C)c4N3C(=O)N2)cc1 (stereo not drawn) | -3.09% (inactive) |
| CC1CCCCC1NC(=O)C1CCCN1S(=O)(=O)c1cccc2nsnc12 (stereo not drawn) | 7.4% (inactive) |
| CCOC(=O)c1cnc2sccn2c1=O | 6.51% (inactive) |
| COc1ccccc1N(C(=O)Cn1nnc2ccccc21)C(C(=O)NCc1ccco1)c1ccc(C)o1 (stereo not drawn) | -1.36% (inactive) |
| CC1(C)N=C(c2ccccn2)C(C)(C)N1O | -1.83% (inactive) |
| Cc1cccc(C)c1NC(=O)CSc1nnc(-c2ccccc2)n1Cc1ccc2c(c1)OCO2 | 3.72% (inactive) |
| O=C(CSCc1ccccc1)N1CCc2ccccc21 | 1.56% (inactive) |
| CCn1c(CC(=O)Nc2ccc(C)cc2)nnc1SCC(=O)Nc1nc(C)cs1 | 0.06% (inactive) |
| CC1CC(C)CN(C(=O)CSc2nnc(CSc3ncccn3)n2C)C1 (stereo not drawn) | -0.18% (inactive) |
| COc1ccccc1Nc1nc(N)nc(CN(C)C2CCCCC2)n1 | -1.79% (inactive) |
| COc1ccc(NC(=S)N2N=CCC2c2ccccc2)cc1 (stereo not drawn) | 0.63% (inactive) |
| O=C(O)c1cc2ccccc2c(=O)s1 | 3.97% (inactive) |
| CCCOc1ccc(C2NC(=O)NC(c3ccccc3)=C2C(C)=O)cc1OCC (stereo not drawn) | -6.35% (inactive) |
| CSc1ccccc1NC(=O)c1cc(C2CC2)on1 | 5.92% (inactive) |
| Cc1cc(C(=O)Nc2c(C)nn(Cc3ccccc3)c2C)on1 | 9.91% (inactive) |

| Compound | inhibition |
| --- | --- |
| CCOc1cccc(NC(=O)Cn2nc(-c3ccc4c(c3)OCCO4)ccc2=O)c1 | -4.23% (inactive) |
| COC(=O)/C(=C\Nc1ccccc1)NC(=O)c1ccc(Cl)cc1Cl | 7.22% (inactive) |
| O=[N+]([O-])c1ccc(Oc2ccc(F)cc2Br)c2ccncc12 | -2.08% (inactive) |
| CCOC(=O)c1c(C)nc2c(c1C)c(=O)oc1ccccc12 | 43.4% (active) |
| Oc1ccccc1CNc1ncc(Br)cc1Br | -10.8% (inactive) |
| C/C(=N\NS(=O)(=O)c1ccc(Br)cc1)c1cccs1 | 7.3% (inactive) |
| COc1ccc(C)cc1NC(=O)CCS(=O)(=O)c1cccc2nonc12 | 24.9% (inactive) |
| O=C(c1ccco1)N1CCN(C(=O)C2CCCN(S(=O)(=O)c3cccc4nsnc34)C2)CC1 (stereo not drawn) | -6.85% (inactive) |
| O=C(CCCn1c(SCC(=O)c2ccccc2)nc2ccccc2c1=O)NCC1CCCO1 (stereo not drawn) | 7.29% (inactive) |
| Cc1cc(C(F)(F)F)n2ncc(-c3ccccc3)c2n1 | -2.08% (inactive) |
| O=C(COc1ccc(Cl)cc1)NCCSc1ccccc1 | 6.47% (inactive) |
| CC(=O)Nc1ccc(NC(=O)CSCc2cnn(-c3ccccc3)c2-n2cccc2)cc1 | 6.64% (inactive) |
| CCOC(=O)c1cc2ccccc2nc1C | -0.46% (inactive) |
| c1ccc2[nH]c(NCCN3CCOCC3)nc2c1 | -1.88% (inactive) |
| O=C(Nc1ccc(S(=O)(=O)N2CCc3ccccc3C2)cc1)c1ccccc1 | 4.52% (inactive) |
| O=C(CCN1C(=O)c2ccccc2C1=O)Nc1cccc(F)c1 | 21.9% (inactive) |
| Cc1ccc(OCC(=O)N/N=C\c2ccco2)c(C)c1 | 8.22% (inactive) |
| CC(=O)Nc1ccccc1OC(=O)N1CCOCC1 | -4.74% (inactive) |
| O=C(COc1ccc(Cl)cc1)Nc1ccccc1CO | 2.06% (inactive) |
| OCCN1CCOCCOCCN(CCO)CCN(CCO)CC1 | 29.9% (inactive) |
| Cc1ccc(OCCCC(=O)Nc2ccc(N3CCOCC3)cc2)cc1 | 3.13% (inactive) |
| CCOC(=O)c1cnc(SCC(=O)Nc2ccccc2C(=O)OC)nc1N | -1.2% (inactive) |
| COC(=O)C1CCN(CC(N)=O)CC1 | -11.2% (inactive) |
| O=C(CN1CCCCCC1)N1c2ccccc2Sc2ccc(C(F)(F)F)cc21 | 2.04% (inactive) |
| COC(=O)C(C(=O)Nc1cccc(C)n1)C1CCCCCC1 (stereo not drawn) | -11.6% (inactive) |

| Compound | inhibition |
| --- | --- |
| Cc1ccc(CNC(=O)C2CCCN2C(=O)NCc2ccccc2)cc1 (stereo not drawn) | 26.7% (inactive) |
| Cn1c(CC(=O)Nc2ccccc2)nnc1SCC(=O)c1ccccc1 | -6.46% (inactive) |
| C=CCC(NCc1ccco1)c1ccc(OC)cc1 (stereo not drawn) | 4.05% (inactive) |
| Cc1ccsc1C(=O)OCC(=O)c1cc2ccccc2o1 | 3.48% (inactive) |
| Cc1nc(NNC(=O)c2ccccc2)cc(-c2ccccc2)n1 | -2.36% (inactive) |
| COc1ccccc1NC(=O)/C=C/C(N)=O | 4.44% (inactive) |
| CC(=O)Nc1cccc(Oc2cc(C#N)c(C#N)cc2N2CCOCC2)c1 | 2.12% (inactive) |
| CCc1cccc(C)c1N(C(=O)Cn1c(CO)nc2ccccc21)C(C)COC (stereo not drawn) | 20.8% (inactive) |
| O=C(CNS(=O)(=O)c1ccc(Br)s1)N1CCN(C(=O)c2ccco2)CC1 | -4.45% (inactive) |
| O=C(CCn1c(SCC(=O)c2ccccc2)nc2ccccc2c1=O)NCc1ccc(F)cc1 | -1.87% (inactive) |
| CC(=O)Nc1ccc(S(=O)(=O)N2CCN(C3CCCCCCC3)CC2)cc1 | 0.06% (inactive) |
| O=C(O)CCN=C1CCc2ccccc2N1 | 5.95% (inactive) |
| COc1cc(S(=O)(=O)N(Cc2cccs2)C2CC2)ccc1-n1cnnn1 | 6.31% (inactive) |
| O=c1nc(N2CCOCC2)nc2n1CCO2 | 0.16% (inactive) |
| COc1ccccc1CNS(=O)(=O)c1ccc(C)cc1 | -5.43% (inactive) |
| O=C(Cc1c(F)cccc1Cl)N1CCN(C(=O)c2ccco2)CC1 | 2.75% (inactive) |
| COC(=O)Nc1ccc(S(=O)(=O)N2CCN(CCN3C(=O)C4C5C=CC(C5)C4C3=O)CC2)cc1 (stereo not drawn) | 7.92% (inactive) |
| Cn1c(N)c(C(=O)COC(=O)C23CC4CC(CC(C4)C2)C3)c(=O)n(C)c1=O | 21.8% (inactive) |
| CCOC(=O)N1CCN(Cc2nc(N)nc(Nc3ccc(C)cc3)n2)CC1 | 17.1% (inactive) |
| CCC1(C)Cc2c(sc3nc(SC)nc(N)c23)CO1 (stereo not drawn) | 14.2% (inactive) |
| COc1ccc(N2CCN(C(=O)CCc3nc(-c4ccc(C)cc4)no3)CC2)cc1 | 8.76% (inactive) |
| C=CCn1c(SCc2c(C)noc2C)nc2sc3c(c2c1=O)CCC(C)C3 (stereo not drawn) | -0.06% (inactive) |
| O=C(CCc1ccccc1)NCc1cccnc1 | 23.1% (inactive) |
| CSc1nc(C)cc(SC(C(C)=O)C(=O)Nc2ccccc2)n1 (stereo not drawn) | 0.47% (inactive) |
| O=C(CC1NCCNC1=O)Nc1ccc(Oc2ccccc2)cc1 (stereo not drawn) | 0% (inactive) |

| Compound | inhibition |
| --- | --- |
| O=C(NCc1ccco1)C1(c2ccc(Cl)cc2)CCCC1 | -4.42% (inactive) |
| O=C1CSC(c2ccc(Cl)cc2)N1 (stereo not drawn) | -2.99% (inactive) |
| O=C(C(NS(=O)(=O)c1cccc2nsnc12)c1ccccc1)N1CCN(c2ccccc2)CC1 (stereo not drawn) | 4.95% (inactive) |
| CCOc1cc(CN2CCN(C(=O)CC(C)C)CC2)ccc1OC | 0.6% (inactive) |
| O=C(O)CSCc1ccc(C(=O)O)o1 | 0.52% (inactive) |
| O=c1c2ccccc2nc2n1C1(CCCCC1)Cc1ccccc1-2 | -5.48% (inactive) |
| Cc1cc(C(=O)OC(C)C(=O)Nc2cccc(S(=O)(=O)N3CCOCC3)c2)c(C)o1 (stereo not drawn) | -5.93% (inactive) |
| CCOC(=O)CN(Cc1ccc(OC)c(OC)c1)S(=O)(=O)c1ccc(OC)cc1 | 6.28% (inactive) |
| COc1ccc(N/N=C2/CCCCC2=O)cc1 | 19.4% (inactive) |
| COc1ccc(N2CCN(C(=O)CNC(=O)c3ccc(C(C)(C)C)cc3)CC2)cc1 | 0.23% (inactive) |
| CC1CCC(N2CC(=O)N(Cc3ccc4c(c3)OCO4)C(c3ccc(F)cc3)C2=O)CC1 (stereo not drawn) | 1.08% (inactive) |
| COCCCNC(=O)C1CC(=O)N(CCc2ccccc2)C1 (stereo not drawn) | 7.75% (inactive) |
| COc1ccc(O)c(C(=O)c2cnc3onc(C(C)C)c3c2)c1 | -2.11% (inactive) |
| CC(CN1CCOCC1)c1ccccc1 (stereo not drawn) | 7.1% (inactive) |
| N#C/C(=C(\O)CCl)c1nnc2n1CCCCC2 | -2.88% (inactive) |
| CC1CCC2(CC1)NC(=O)N(CC(=O)c1cccn1C)C2=O (stereo not drawn) | -10.7% (inactive) |
| COC(=O)CNS(=O)(=O)c1ccc(OC)cc1 | 0.19% (inactive) |
| CC(C)NC(=O)CSc1ccccc1C(=O)NCc1ccc2c(c1)OCO2 | 6.02% (inactive) |
| Cc1[nH]n(-c2ccc(Cl)cc2)c(=O)c1/C=N/n1c(C)nc2ccccc2c1=O | 4.91% (inactive) |
| CCOC(=O)C1=C(C)NC2=C(C(=O)CC(C)(C)C2)C1c1ccsc1 (stereo not drawn) | 1.22% (inactive) |
| Cc1cc(C)cc(OCc2nnc(SCC(=O)OC3CCCCC3)o2)c1 | 2.82% (inactive) |
| CC(C)(C)c1nc2ccccc2c(=O)n1N1C(=O)c2ccccc2C1=O | 2.66% (inactive) |
| COC(=O)c1ccc(Sc2ccc(F)cc2)c(N)c1 | 1.93% (inactive) |
